Laboratory results reported in PubChem BioAssay (NCI).
The panel holds about 79,000 compounds, 15% with a hit somewhere; the sample as a whole holds those more often. Calls of active or inactive are those of the source. Rule as the data show it: active = growth inhibition above about 70%; inactive = the rest.

What was measured:
[1] = NCI Yeast Anticancer Drug Screen. Data for the rad52 strain (AID 147);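 also: 0% = growth of vehicle-treated control cultures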; details: S. cerevisiae rad52 mutant growth inhibition, stronger effect = higher value
Procedure, shortened: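 Genetically altered yeast (DNA damage repair defect) treated with compound; inhibition calculated relative to vehicle.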

[2] = NCI Yeast Anticancer Drug Screen. Data for the wt1 strain (AID 149);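 also: 0% = growth of vehicle-treated wt1 cultures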; details: S. cerevisiae wt1 strain (SPY 50644) growth inhibition, stronger effect = higher value
Procedure, shortened: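 Using yeast strain wt1, compound-induced growth inhibition was determined against vehicle-treated cultures.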

[3] = NCI Yeast Anticancer Drug Screen. Data for the rad50EPP+ strain (AID 151);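 also: 0% = growth of vehicle-treated control cultures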; details: S. cerevisiae rad50 mutant strain, stronger effect = higher value
Procedure, shortened: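 Strain rad50EPP+; compound exposure; % growth inhibition vs vehicle.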

[4] = NCI Yeast Anticancer Drug Screen. Data for the rad50 strain (AID 155);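 also: 0% = growth of vehicle-only cultures of the same strain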; details: S. cerevisiae rad50 strain growth inhibition, stronger effect = higher value
Procedure, shortened: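 Relative growth inhibition (compound vs vehicle) was measured in yeast with a defined repair-gene alteration.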

[5] = NCI Yeast Anticancer Drug Screen. Data for the mec2-1 strain (AID 157); details: S. cerevisiae mec2-1 strain, stronger effect = higher value
Procedure, shortened: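 Cells of the genetically defined mec2-1 yeast strain are incubated with test compound. Inhibition of growth is calculated against vehicle-treated controls.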

[6] = NCI Yeast Anticancer Drug Screen. Data for the rad14 strain (AID 159);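 also: 0% = growth of vehicle-treated control cultures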; details: S. cerevisiae rad14 strain growth inhibition, stronger effect = higher value
Procedure, shortened: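 Screen for anticancer potential: a yeast strain altered in DNA damage repair is grown with compound, and reduced growth is quantified against vehicle controls.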

[7] = NCI Yeast Anticancer Drug Screen. Data for the sgs1 mgt1 strain (AID 161);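 also: 0% = growth of cultures given vehicle only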; details: S. cerevisiae sgs1 mgt1 strain, stronger effect = higher value
Procedure, shortened: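 Test agents were incubated with a DNA-repair-mutant yeast strain. Growth was then read and compared against vehicle-treated controls.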

[8] = NCI Yeast Anticancer Drug Screen. Data for the CLN2oe strain (AID 163);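 also: 0% = growth of vehicle-only control cultures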; details: S. cerevisiae CLN2oe strain, stronger effect = higher value
Procedure, shortened: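 Strain altered in cell-cycle control, incubated with compound; growth compared to solvent-treated controls.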

[9] = NCI Yeast Anticancer Drug Screen. Data for the bub3 strain (AID 167); details: S. cerevisiae bub3 mutant strain, stronger effect = higher value
Procedure, shortened: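 Screening used yeast with an engineered genetic alteration affecting cell cycle control. Compound-exposed cultures were compared with vehicle cultures, and reduced growth was taken as inhibition.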

[10] = NCI Yeast Anticancer Drug Screen. Data for the wt2 strain (AID 169);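 also: 0% = growth of vehicle-treated yeast cultures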; details: S. cerevisiae wt2 strain growth inhibition, stronger effect = higher value
Procedure, shortened: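 Steps: yeast strain treated with compound; growth recorded; inhibition calculated relative to cultures given vehicle alone.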

[11] = NCI Yeast Anticancer Drug Screen. Data for the mlh1 strain (AID 171);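 also: 0% = growth of vehicle-treated control cultures of the same strain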; details: S. cerevisiae mlh1 strain growth inhibition, stronger effect = higher value
Procedure, shortened: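 Yeast screen: mutant strain plus compound, growth scored against vehicle control wells.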

[12] = NCI Yeast Anticancer Drug Screen. Data for the sgs1 strain (AID 173);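 also: 0% = growth of vehicle-only control cultures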; details: S. cerevisiae sgs1 mutant, stronger effect = higher value
Procedure, shortened: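 Inhibition of yeast growth served as the measure. The mutant strain was treated with each compound, and growth was normalised to cultures receiving vehicle alone.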

[13] = NCI Yeast Anticancer Drug Screen. Data for the mlh1 rad18 strain (AID 175); details: S. cerevisiae mlh1 rad18 strain growth inhibition, stronger effect = higher value
Procedure, shortened: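 Compound-treated yeast growth, normalised to vehicle controls. Strain bears defined DNA repair mutations.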

[14] = NCI Yeast Anticancer Drug Screen. Data for the rad18 strain (AID 177); details: S. cerevisiae rad18 mutant growth inhibition, stronger effect = higher value
Procedure, shortened: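 Inhibition values reflect reduced yeast growth compared with vehicle-treated controls, using a strain engineered with a DNA damage repair defect.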

[15] = NCI Yeast Anticancer Drug Screen. Data for the cln2 rad14 strain (AID 165);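 also: 0% = growth equal to vehicle treated cultures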; details: S. cerevisiae cln2 rad14 strain, stronger effect = higher value
Procedure, shortened: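 The screen exposed genetically defined yeast (cln2 rad14) to test compounds and scored growth inhibition relative to vehicle-treated controls.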

[16] = at 5.0 µM (retest, dose inferred, filed as 0.5)
[17] = at 50.0 µM (retest, dose inferred, filed as 5.0)

Measured: growth inhibition

CCCCCCCCCCCCCC(=O)OC(C)CCC1CCCO1 (stereo unspecified)
inactive: [1]; at 1.2 µM -2% | [1]; at 3.7 µM 0% | [1]; at 11.0 µM 2% | [1]; at 33.0 µM 1% | [1]; at 100.0 µM -8% | [2]; at 1.2 µM -3% | [2]; at 3.7 µM -2% | [2]; at 11.0 µM -1% | [2]; at 33.0 µM -1% | [2]; at 100.0 µM -3% | [3]; at 1.2 µM 2% | [3]; at 3.7 µM 2% | [3]; at 11.0 µM -2% | [3]; at 33.0 µM -4% | [3]; at 100.0 µM -6% | [4]; at 1.2 µM 1% | [4]; at 3.7 µM 0% | [4]; [16] 3% | [4]; at 11.0 µM 0% | [4]; at 33.0 µM -7% | [4]; [17] 15% | [4]; at 50.0 µM 19.4% | [4]; at 100.0 µM -4% | [5]; at 1.2 µM 0% | [5]; at 3.7 µM -1% | [5]; [16] 13% | [5]; at 11.0 µM -6% | [5]; at 33.0 µM 1% | [5]; [17] 5% | [5]; at 50.0 µM 23.5% | [5]; at 100.0 µM -1% | [6]; at 1.2 µM -2% | [6]; at 3.7 µM -6% | [6]; at 11.0 µM 0% | [6]; at 33.0 µM 3% | [6]; at 100.0 µM -4% | [7]; [16] 3% | [7]; [17] 25% | [7]; at 50.0 µM 13.2% | [8]; at 1.2 µM 1% | [8]; at 3.7 µM 2% | [8]; at 11.0 µM 2% | [8]; at 33.0 µM 4% | [8]; at 100.0 µM 14% | [9]; at 1.2 µM 1% | [9]; at 3.7 µM -1% | [9]; [16] 31% | [9]; at 11.0 µM -1% | [9]; at 33.0 µM -1% | [9]; [17] 1% | [9]; at 50.0 µM 34.6% | [9]; at 100.0 µM -1% | [10]; at 1.2 µM -3% | [10]; at 3.7 µM -3% | [10]; at 11.0 µM -2% | [10]; at 33.0 µM -3% | [10]; at 100.0 µM -6% | [11]; at 1.2 µM -1% | [11]; at 3.7 µM 3% | [11]; at 11.0 µM 2% | [11]; at 33.0 µM 3% | [11]; at 100.0 µM 4% | [12]; at 1.2 µM -1% | [12]; at 3.7 µM 1% | [12]; at 11.0 µM 1% | [12]; at 33.0 µM 3% | [12]; at 100.0 µM 1% | [13]; [16] -2% | [13]; [17] 37% | [13]; at 50.0 µM 20.8% | [14]; at 1.2 µM 0% | [14]; at 3.7 µM 1% | [14]; at 11.0 µM -3% | [14]; at 33.0 µM -4% | [14]; at 100.0 µM -5%

O=C1OC2C(O)COC2(OCc2c[nH]c3ccccc23)C1O (stereo unspecified) (tested in a mixture with another compound)
inactive: [1]; at 1.2 µM -2% | [1]; at 3.7 µM -1% | [1]; at 11.0 µM 1% | [1]; at 33.0 µM 24% | [2]; at 1.2 µM -1% | [2]; at 3.7 µM -1% | [2]; at 11.0 µM 0% | [2]; at 33.0 µM 12% | [3]; at 1.2 µM -5% | [3]; at 3.7 µM 3% | [3]; at 11.0 µM 7% | [3]; at 33.0 µM 14% | [3]; at 100.0 µM 15% | [4]; at 1.2 µM 2% | [4]; at 3.7 µM 5% | [4]; [16] 1% | [4]; at 11.0 µM 19% | [4]; at 33.0 µM 26% | [4]; [17] 15% | [4]; at 50.0 µM 66.4% | [5]; at 1.2 µM 0% | [5]; at 3.7 µM 1% | [5]; [16] -3% | [5]; at 11.0 µM 1% | [5]; at 33.0 µM 12% | [5]; [17] 22% | [5]; at 50.0 µM 49.1% | [6]; at 1.2 µM -2% | [6]; at 3.7 µM 2% | [6]; at 11.0 µM 4% | [6]; at 33.0 µM 30% | [7]; [16] -3% | [7]; [17] 48% | [7]; at 50.0 µM 66.5% | [8]; at 1.2 µM 1% | [8]; at 3.7 µM 1% | [8]; at 11.0 µM 0% | [8]; at 33.0 µM 9% | [8]; at 100.0 µM 54% | [15]; [16] -2% | [15]; [17] 36% | [15]; at 50.0 µM 42.4% | [9]; at 1.2 µM 0% | [9]; at 3.7 µM 3% | [9]; [16] -1% | [9]; at 11.0 µM 3% | [9]; at 33.0 µM 22% | [9]; [17] 46% | [9]; at 50.0 µM 6.5% | [10]; at 1.2 µM -2% | [10]; at 3.7 µM 7% | [10]; at 11.0 µM 0% | [10]; at 33.0 µM 5% | [11]; at 1.2 µM -1% | [11]; at 3.7 µM -2% | [11]; at 11.0 µM -2% | [11]; at 33.0 µM 11% | [13]; [16] -3% | [13]; [17] 26% | [14]; at 1.2 µM 0% | [14]; at 3.7 µM 2% | [14]; at 11.0 µM 9% | [14]; at 33.0 µM 68%
active: [1]; at 100.0 µM 84% | [2]; at 100.0 µM 88% | [4]; at 100.0 µM 95% | [5]; at 100.0 µM 91% | [6]; at 100.0 µM 95% | [9]; at 100.0 µM 92% | [10]; at 100.0 µM 75% | [11]; at 100.0 µM 87% | [13]; at 50.0 µM 88.9% | [14]; at 100.0 µM 96%

COC(=O)c1cccc(C)c1C(=O)c1c(C)cc(C)cc1C
active: [1]; at 100.0 µM 77% | [3]; at 100.0 µM 76% | [4]; at 100.0 µM 76% | [5]; at 100.0 µM 72% | [13]; [17] 82%
inactive: [1]; at 1.2 µM -1% | [1]; at 3.7 µM -1% | [1]; at 11.0 µM 4% | [1]; at 33.0 µM 28% | [2]; at 1.2 µM 0% | [2]; at 3.7 µM 1% | [2]; at 11.0 µM -2% | [2]; at 33.0 µM 5% | [2]; at 100.0 µM 53% | [3]; at 1.2 µM -6% | [3]; at 3.7 µM 6% | [3]; at 11.0 µM 5% | [3]; at 33.0 µM 26% | [4]; at 1.2 µM -1% | [4]; at 3.7 µM 1% | [4]; [16] -10% | [4]; at 11.0 µM 5% | [4]; at 33.0 µM 28% | [4]; [17] 52% | [4]; at 50.0 µM 15.5% | [5]; at 1.2 µM -3% | [5]; at 3.7 µM -1% | [5]; [16] 3% | [5]; at 11.0 µM 4% | [5]; at 33.0 µM 21% | [5]; [17] 59% | [5]; at 50.0 µM 22.8% | [6]; at 1.2 µM 0% | [6]; at 3.7 µM 0% | [6]; at 11.0 µM 5% | [6]; at 33.0 µM 20% | [6]; at 100.0 µM 47% | [7]; [16] -7% | [7]; [17] 25% | [7]; at 50.0 µM 25.1% | [8]; at 1.2 µM 3% | [8]; at 3.7 µM 2% | [8]; at 11.0 µM 2% | [8]; at 33.0 µM 11% | [8]; at 100.0 µM 42% | [15]; [16] -25% | [15]; [17] 15% | [15]; at 50.0 µM 25.2% | [9]; at 1.2 µM 0% | [9]; at 3.7 µM -2% | [9]; [16] 9% | [9]; at 11.0 µM -3% | [9]; at 33.0 µM 4% | [9]; [17] 22% | [9]; at 50.0 µM 16.8% | [9]; at 100.0 µM 62% | [10]; at 1.2 µM -3% | [10]; at 3.7 µM -3% | [10]; at 11.0 µM -4% | [10]; at 33.0 µM 9% | [10]; at 100.0 µM 50% | [11]; at 1.2 µM -1% | [11]; at 3.7 µM 2% | [11]; at 11.0 µM 6% | [11]; at 33.0 µM 19% | [11]; at 100.0 µM 59% | [13]; [16] 4% | [13]; at 50.0 µM 15.7% | [14]; at 1.2 µM 4% | [14]; at 3.7 µM 7% | [14]; at 11.0 µM 10% | [14]; at 33.0 µM 28% | [14]; at 100.0 µM 67%
